Screen size: about 310,000 compounds; about 14,000 (4.5%) showed an effect of 50% or more. Effects have a minus sign here. The sample holds strong results, similar compounds and a random draw of the others, so the mix is not that of the screen.
These compounds were tested against human ether-à-go-go-related gene (hERG) potassium channel (human, UniProt Q12809) (assay: primary screen, population patch clamp on CHO cells stably expressing hERG; higher = less effect of the substance).
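Note: peak tail current of the secondary pulse compared with the same well before compound.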

human ether-à-go-go-related gene (hERG) potassium channel, sequence (Q12809 whole entry, looked up): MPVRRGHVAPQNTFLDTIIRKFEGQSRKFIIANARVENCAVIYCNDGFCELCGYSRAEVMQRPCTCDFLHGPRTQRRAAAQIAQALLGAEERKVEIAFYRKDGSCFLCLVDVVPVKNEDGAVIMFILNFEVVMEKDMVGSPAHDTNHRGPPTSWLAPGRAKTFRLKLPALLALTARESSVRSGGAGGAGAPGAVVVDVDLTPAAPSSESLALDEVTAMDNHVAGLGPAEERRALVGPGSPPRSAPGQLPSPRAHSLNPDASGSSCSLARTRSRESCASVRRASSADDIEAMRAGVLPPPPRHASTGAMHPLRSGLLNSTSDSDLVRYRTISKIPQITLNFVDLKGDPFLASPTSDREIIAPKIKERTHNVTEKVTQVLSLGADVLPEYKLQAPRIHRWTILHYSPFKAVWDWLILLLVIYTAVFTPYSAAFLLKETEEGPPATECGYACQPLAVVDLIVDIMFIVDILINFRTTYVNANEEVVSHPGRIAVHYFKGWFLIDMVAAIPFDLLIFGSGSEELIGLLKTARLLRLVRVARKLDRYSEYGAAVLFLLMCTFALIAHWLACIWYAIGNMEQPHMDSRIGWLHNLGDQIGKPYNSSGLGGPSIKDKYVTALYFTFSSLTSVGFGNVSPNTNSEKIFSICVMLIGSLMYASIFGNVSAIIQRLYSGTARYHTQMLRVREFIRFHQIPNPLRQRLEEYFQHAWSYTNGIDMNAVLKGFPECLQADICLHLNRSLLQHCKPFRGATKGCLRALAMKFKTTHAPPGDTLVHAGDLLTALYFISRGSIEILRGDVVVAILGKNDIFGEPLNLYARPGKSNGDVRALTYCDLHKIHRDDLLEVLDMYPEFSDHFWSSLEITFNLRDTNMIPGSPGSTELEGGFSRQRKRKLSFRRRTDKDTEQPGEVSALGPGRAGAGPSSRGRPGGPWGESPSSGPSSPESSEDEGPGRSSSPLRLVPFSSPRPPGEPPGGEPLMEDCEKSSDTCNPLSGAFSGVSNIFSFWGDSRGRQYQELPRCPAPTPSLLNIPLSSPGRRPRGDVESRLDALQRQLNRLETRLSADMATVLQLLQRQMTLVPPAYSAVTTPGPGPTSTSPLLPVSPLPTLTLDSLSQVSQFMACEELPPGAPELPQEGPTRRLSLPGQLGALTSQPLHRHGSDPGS

In order of falling “hERG current change (%, negative = inhibition) at 10uM” value:
1. O=C(NCCc1cn[nH]c1)C1CCC(=O)N(CCc2cccc(F)c2)C1 (stereo not drawn)  25.1%
2. O=C(O)c1ccc(NC(=S)NC(=O)c2ccc(-c3ccccc3)cc2)cc1  19.4%
3. Cc1cc(NC(=O)Nc2cc(F)ccc2F)no1  17.7%
4. CS(=O)(=O)Nc1ccccc1C(=O)N1CCOCC1  16.4%
5. CCOc1ccccc1C(=O)Nc1cc(Cl)ccc1O  14.7%
6. COc1ccccc1CC(=O)Nc1ccc(S(=O)(=O)N2CCN(C)CC2)cc1  14.4%
7. Cc1ccc(-c2n[nH]c(=O)c3ccccc23)cc1S(=O)(=O)NC(C)(C)C  13.6%
8. O=C(NCCc1ccc(C(F)(F)F)cc1)C1CCC(=O)N(CCCN2CCCC2=O)C1 (stereo not drawn)  13.1%
9. Cc1ccc(N/N=C(\C#N)C(=N)N2CCCCCC2)cc1  12.7%
10. CNC[C@H](NC[C@@H](NCCCc1ccccc1)c1ccccc1)[C@H](C)O  11.7%
11. O=C(Nc1cc(Sc2ccccn2)cc([N+](=O)[O-])c1)c1ccc(Cl)cc1  11.6%
12. NS(=O)(=O)c1cccnc1Nc1c(Cl)cccc1Cl  10.6%
13. O=C(NCCN1CCCC1=O)C1CCC(=O)N(CCc2cccc(F)c2)C1 (stereo not drawn)  9.49%
14. O=C(CS(=O)(=O)c1ccc(F)cc1)Nc1nccs1  9.06%
15. O=C(NCCc1ccccc1)C1CCC(=O)N(CCCN2CCCC2=O)C1 (stereo not drawn)  5.82%
16. CCOCC(=O)Nc1ccc(Br)c(C)c1  4.88%
17. COc1ccc(CCn2c(N)c(C#N)c3nc4ccccc4nc32)cc1OC  4.14%
18. Cc1ccc(C)c(C(=O)Nc2cc(C)nn2-c2nc(C)cc(C)n2)c1  3.98%
19. COc1ccc(S(=O)(=O)N2CCCCCC2)cc1NC(=O)c1ccccc1F  3.54%
20. Cc1ccc(C2(COC(=O)C(C)C)CO2)c(OC(=O)C(C)C)c1 (stereo not drawn)  2.15%
21. Cc1cc(C)nc(-n2nc(C)cc2NC(=O)c2ccc(F)cc2F)n1  -0.0513%
22. CCn1c(SCC(N)=O)nnc1-c1ccc2c(c1)OCO2  -0.333%
23. CCc1ccccc1NC1c2ccccc2C(=O)N1c1cc(C)ccn1 (stereo not drawn)  -1.18%
24. CN(CC(=O)Nc1ccc(Cl)cc1)CC(=O)Nc1cccc2ccccc12  -2.26%
25. NC(=O)c1ccsc1NC(=O)CCS(=O)(=O)c1ccc(F)cc1  -2.69%
26. CC1=C(C(=O)OC(C)C)C(c2ccc(F)cc2)NC(=O)N1 (stereo not drawn)  -5.4%
27. CCCN(Cc1nnc(-c2ccccc2Cl)o1)C(=O)c1cccc(S(=O)(=O)N2CCOCC2)c1  -6.05%
28. COc1ccc(CC(=O)N2CCc3cc(OC)c(OC)cc3C2C)c(OC)c1 (stereo not drawn)  -6.22%
29. O=C(/C=C/c1ccccc1Cl)Nc1ccc(-c2nnc3n2CCCCC3)cc1  -6.47%
30. NC(=O)c1ccsc1NC(=O)CS(=O)(=O)c1ccccc1  -8.27%
31. Cc1ccc(CSCC(=O)Nc2ccc3c(c2)OCO3)cc1  -14.5%
32. CCN(CC)C(=N)/C(C#N)=N/Nc1ccccc1  -15.7%
33. CCCN(Cc1nnc(-c2ccccc2Cl)o1)C(=O)c1cc2ccccc2o1  -17%
34. O=C(c1cccc(S(=O)(=O)N2CCOCC2)c1)N(Cc1nnc(-c2ccccc2Cl)o1)C1CC1  -24.9%
35. CCN(CC)S(=O)(=O)c1cccc(-c2nnc(SCC(=O)c3cc(C)n(C)c3C)o2)c1  -25.5%
36. O=C(NCCc1cccs1)C1CCC(=O)N(CCc2cccc(F)c2)C1 (stereo not drawn)  -26.1%
37. CCCCc1nc2ccccc2c(NC(=O)CN(CC)CC)c1CCC.O=C(O)C(=O)O  -26.8%
38. COc1cc(CNC(C)(C)C)cc(Br)c1OCc1cccs1.Cl  -28.7%
39. Cc1ccc(S(=O)(=O)N2CCOCC2)cc1C(=O)N(Cc1nnc(-c2ccccc2Cl)o1)C1CC1  -33.9%
40. O=C(c1cc([N+](=O)[O-])cc([N+](=O)[O-])c1)N(Cc1nnc(-c2ccccc2Cl)o1)C1CC1  -36.8%
41. CNC(=O)c1ccsc1NC(=O)CS(=O)(=O)c1ccc(Cl)cc1  -38.6%
42. O=C(CSc1oc(-c2ccco2)nc1S(=O)(=O)c1ccc(Cl)cc1)NCC1CCCO1 (stereo not drawn)  -41.3%
43. COc1ccc(CCN2CC(C(=O)NCCc3ccc(C(F)(F)F)cc3)CCC2=O)cc1 (stereo not drawn)  -46.8%
44. CCCN(Cc1nnc(-c2ccccc2Cl)o1)C(=O)c1cc(S(=O)(=O)N2CCOCC2)ccc1F  -47.7%
45. O=C(NCCc1ccc(C(F)(F)F)cc1)C1CCC(=O)N(CCCc2ccccc2)C1 (stereo not drawn)  -50.2%
46. O=C(NCCc1ccc(C(F)(F)F)cc1)C1CCC(=O)N(CCc2cccc(F)c2)C1 (stereo not drawn)  -51.4%
47. Cc1cc(C)nc(-n2nc(C)cc2NC(=O)CNC2CCCCC2)n1  -52.4%
48. CCCN(Cc1nnc(-c2ccccc2Cl)o1)C(=O)c1cc([N+](=O)[O-])cc([N+](=O)[O-])c1  -55.1%
49. CCCN(Cc1nnc(-c2ccccc2Cl)o1)C(=O)c1ccc(C)c(S(=O)(=O)N2CCOCC2)c1  -55.8%
50. CCN(CC)C(=N)/C(C#N)=N/Nc1ccc(C)cc1  -56.6%
51. O=C(NCCc1cccc(C(F)(F)F)c1)C1CCC(=O)N(CCc2cccc(F)c2)C1 (stereo not drawn)  -56.8%
52. O=C(c1ccc(Cl)c(S(=O)(=O)N2CCOCC2)c1)N(Cc1nnc(-c2ccccc2Cl)o1)C1CC1  -58.9%
53. NC(=O)c1ccsc1NC(=O)CS(=O)(=O)c1ccc(F)cc1  -68.2%
54. NC(=O)c1ccsc1NC(=O)CS(=O)(=O)c1ccc(Cl)cc1  -75.7%

— PMC4336329 (PLoS ONE, 2015)
